Drawing on PubChem BioAssay (EPA / NIEHS), this text covers outcome for 13 compounds.

Structures are written as SMILES. Activity calls are given as the source filed them. Rule for the calls: active = hit-call score of the fitted dose curve at least 0.9, where 1 is the maximum; inactive = score below 0.9.

The experiment in a line: APR_HepG2_NuclearSize_72hr: Apredica 72-hour HepG2 Assay for Nuclear Size (AID 2282925). The note with it: high-content imaging, actives raise or lower the signal. The method, then:
APR_HepG2_72hr is a cell-based, multiplexed-readout assay that uses HepG2, a human liver cell line, with measurements taken at 72 hours after chemical dosing in a 384-well plate.APR_HepG2_NuclearSize_72hr is one of 10 assay component(s) measured or calculated from the APR_HepG2_72hr assay. It is designed to make measurements of cell phenotype, a form of morphology reporter, as detected with fluorescence intensity signals by HCS Fluorescent Imaging technology.Data from the assay component APR_HepG2_NuclearSize_72hr was analyzed into 1 assay endpoint. This assay endpoint, APR_HepG2_NuclearSize_72hr, was analyzed with bidirectional fitting relative to DMSO as the negative control and baseline of activity. Using a type of morphology reporter, measures of all nuclear dna for gain or loss-of-signal activity can be used to understand the signaling at the nuclear-level. Furthermore, this assay endpoint can be referred to as a primary readout, because this assay has produced multiple assay endpoints where this one serves a signaling function. To generalize the intended target to other relatable targets, this assay endpoint is annotated to the cell morphology intended target family, where the subfamily is organelle conformation.
Cells were treated with dimethyl sulfoxide (DMSO) as a solvent control at a final concentration of 0.5% v/v or with compounds in DMSO with a resulting final DMSO concentration of 0.5% v/v. Compound treatment was done at concentrations of 0.39, 0.78, 1.56, 3.12, 6.24, 12.5, 25, 50, 100, and 200 uM in duplicate on each plate. Cells were treated with compounds for 1, 24, or 72 hr. Carbonyl […] m-chloro-phenylhydrazone (CCCP) and taxol were used as positive controls for mitochondrial function and cytoskeletal stability, respectively; DMSO served as the negative control for this experiment. Cells were fixed by the direct addition of 50 uL formaldehyde in Hank's Balanced Salt Solution (HBSS) to a final concentration of 3.7%. After incubation in the fixation medium for 30 min at room temperature (293-298 K), cells were rinsed twice with HBSS and treated with cell permeabilization buffer (16 uL of 0.5% Triton X-100) for 10 min at room temperature (293-298 K) before labeling. For mitochondrial membrane potential and mitochondrial measurements, pre-fixed cells were incubated with 50 uL of MitoTracker Red CMXRos (Invitrogen) at a concentration of 250 nM for 30 min before fixation. In the remaining cases, post-fixed cells were labeled by incubation with a multiplexed mixture of primary antibodies in HBSS for 60 min at room temperature (293-298 K) to detect immunoreactivity of c-Jun (1:500), phospho-histone H3 (1:100), phospho-histone H2A.x (1:200), p53 (1:400), alpha-tubulin (1:200) and Hoechst 33342 (2 ug/mL). Cells were labeled for multiplexed imaging on two separate plates: a) Hoechst 33342, MitoTracker Red, phospho-histone H3, and alpha-tubulin, and b) Hoechst 33342, phospho-histone H2A.x, and c-Jun. A final rinse with HBSS (50 uL) was performed before analysis. The primary and secondary antibodies for the proteins were phospho-histone H3 (rabbit anti-phospho-histone H3 and FITC-donkey anti-rabbit IgG), phospho-histone H2A.x (mouse anti-phospho-histone H2A.x and FITC-donkey anti-mouse IgG), c-Jun (rabbit anti-phospho-c-Jun and Cy3-donkey anti-rabbit IgG), p53 (sheep anti-p53 and Cy5-donkey anti-sheep IgG), alpha-tubulin (mouse anti-alpha-tubulin and Cy5-donkey anti-mouse IgG). These antibodies are available as the CellCiphr HepG2 assay kit (Millipore).Digital images of each well were captured using a Cellomics ArrayScan VTI (Thermo Scientific Cellomics) (0.8 NA objective, 0.63x optical coupler, and XF-93 filter set) at 20x magnification. The images were acquired using the autofocus feature of the ArrayScan instrument, which entails the following steps. First, the camera focuses on channel 1 (Hoechst 33342), where nuclei are identified. Second, a Z offset of 1 um is used for capturing mitochondria (MitoTracker Red). […]
With `Clc1cccc(Cl)c1`, the compound was called inactive. As for `COc1ccccc1N`, the entry is “inactive”; as for `O=C(N[C@H]1CN2CCC1CC2)c1ccc2c(c1)OCCO2`, “inactive”. `CC(C)(C)c1ccccc1O`: the outcome was inactive. As for `O=C(O)C1(c2ccc3c(c2)OC[C@H](Cc2ccc(-c4ccccc4)cc2)[C@H]3O)CCCC1`, the entry is “inactive”.

In the case of `Clc1cccc(Cl)c1Cl`, the compound was classed as inactive.

For `N#Cc1cccnc1`, the compound was classed as inactive.

For the compound `CC(C)O.CC(C)O.OCCN(CCO)CCO.OCCN(CCO)CCO.[Ti]`, the result was inactive. Regarding `Cc1cc(C)cc(C)c1`, the result was inactive. As for `CN(C)C(=S)S`, the entry is “inactive”; as for `Oc1cc(Cl)c(Cl)cc1Cl`, “inactive”.

For the compound `CCCCCCCCCCCCc1cccc(S(=O)(=O)O)c1`, the compound was called inactive. As for `OCCN(CCO)CCO`, the entry is “inactive”.
